Measured values published in PubChem BioAssay (NCATS).
Records with an inconclusive call do not appear. Active and inactive are the calls of the source. Unless noted, calls follow the shape of the dose curve; as a rule, active = well fitted curve in the direction sought with a large enough effect; inconclusive = small, poorly fitted or top-dose-only effect, or another doubt; inactive = no such curve, though single readings can be large; an effect the other way counts as inactive or inconclusive.

Columns and labels:
[1] = Natriuretic polypeptide receptor (hNpr1) antagonism - Pilot counterscreen GloSensor control cell line (AID 1347045; calls by dose curve; also: series mostly up to about 38 µM; % is scaled to controls: 0 for no effect and ±100 for the full control effect)
Outline: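 HEK293 cells carrying the GloSensor cGMP sensor (GIP/pGS-40F) were loaded with 2% GloSensor reagent for 2 h, exposed to compounds for 30 min, and then stimulated with 50 uM sodium nitroprusside for 20 min at room temperature.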

[2] = target: Atrial natriuretic peptide receptor 1 (Homo sapiens) (UniProt P16066); assay: Natriuretic polypeptide receptor (hNpr1) antagonism - Pilot screen (AID 1347049; calls by dose curve;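 also: agonist-evoked cGMP luminescence read 20 min after hNppA addition; series mostly up to about 58 µM; % is scaled to controls: 0 for no effect and ±100 for the full control effect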)
Outline: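 HEK293 cells co-expressing hNpr1 and the GloSensor pGS-40F cGMP luciferase sensor were preloaded with 2% GloSensor reagent for 2 h. Compounds were added for 30 min at room temperature, then cells were stimulated with 0.1 nM hNppA for 20 min before luminescence readout.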

[3] = target: Atrial natriuretic peptide receptor 2 (Homo sapiens) (UniProt P20594); assay: Natriuretic polypeptide receptor (hNpr2) antagonism - Pilot subtype selectivity assay (AID 1347050; calls by dose curve; also: % is scaled to controls: 0 for no effect and ±100 for the full control effect)
Outline: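 cGMP-sensor HEK293/hNpr2 cells; 2% GloSensor reagent 2 h RT; compounds 30 min; baseline luminescence read; 1 nM hNppC agonist 20 min RT; final luminescence read by CCD camera. Antagonism = reduced post-agonist signal.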

[4] = NS1 protein of Zika virus - qHTS assay to identify small molecule inhibitors in human HEK 293 cells (AID 1347053);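 also: series mostly up to about 46 µM; plate controls were infected untreated cells for no effect and uninfected cells for full effect; nearly all actives have a fitted effect of over 55% in size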
Outline: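 HEK 293; 20 h pre-culture, 37 C/5% CO2; cpd 1 h pre-infection; ZIKV MR766, MOI = 0.5, 24 h, 37 C; TR-FRET NS1 readout (two anti-NS1 Abs); norm. to no-virus vs infected.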

[5] = target: T1, Tyrosine-protein phosphatase non-receptor type substrate 1 (Homo sapiens) + Leukocyte surface antigen CD47 (Homo sapiens) (UniProt P78324+Q08722); assay: CD47-SIRPalpha protein protein interaction - LANCE assay qHTS validation (AID 1347057; active = well fitted curve in the direction sought with a large enough effect in the signal ratio, with a control signal flat, not every such curve was filed as active; the % refers to the signal ratio; also: series mostly up to about 38 µM; 0% is about no effect)
Outline: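 First, His-tagged CD47 and Eu-labelled anti-His antibody met the compound for 30 min; next, site-specifically biotinylated SIRPalpha was added for 30 min; finally streptavidin-APC was added before reading the TR-FRET ratio.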

[6] = target: T1, Tyrosine-protein phosphatase non-receptor type substrate 1 (Homo sapiens) + Leukocyte surface antigen CD47 (Homo sapiens); assay: CD47-SIRPalpha protein protein interaction - HTRF assay qHTS validation (AID 1347058; active = well fitted curve in the direction sought with a large enough effect in the signal ratio, not every such curve was filed as active; the % refers to the signal ratio; also: series mostly up to about 38 µM; 0% is about no effect)
Outline: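 TR-FRET read (Ch1/Ch2 ratio) of soluble extracellular CD47 and Avi-biotinylated SIRPalpha domains in PBS pH 7.4 with 0.05% IGEPAL; 7-point compound titration. Sequential 30 min room-temperature steps; non-biotinylated SIRPalpha as control inhibitor.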

[7] = target: T1, Tyrosine-protein phosphatase non-receptor type substrate 1 (Homo sapiens) + Leukocyte surface antigen CD47 (Homo sapiens); assay: CD47-SIRPalpha protein protein interaction - Alpha assay qHTS validation (AID 1347059);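 also: bead proximity luminescence from CD47 binding SIRPalpha after compound preincubation with SIRPalpha; % is scaled to controls: 0 for no effect and ±100 for the full control effect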
Outline: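 Soluble extracellular domains: Avi-tag biotinylated SIRPalpha (25 nM) preincubated 30 min RT with compound, then 6His-CD47 (12.5 nM) 30 min; Ni-NTA acceptor and streptavidin donor beads (10 ug/mL) 30 min, AlphaScreen read. PBS pH 7.4, 0.05% IGEPAL.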

[8] = target: Parathyroid hormone/parathyroid hormone-related peptide receptor (Homo sapiens) (UniProt Q03431); assay: qHTS for PTHR1 Agonists: Optimization Screen against the NCGC LOPAC library (AID 1347079);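 also: GloSensor cAMP luminescence in HEK-293 GP2 cells expressing human PTHR1 with IBMX; 0% is about no effect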
Outline: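 Compounds were tested across a qHTS titration. PTHR1-expressing GP2 cells report cAMP rises via GloSensor luminescence after 1 hr compound exposure at 37C with IBMX present.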

[9] = qHTS of pediatric cancer cell lines to identify multiple opportunities for drug repurposing: Primary screen for DAOY cells (AID 1347090); also: nearly all actives have a fitted effect of over 55% in size; also: potency is read from the fitted curve at half-maximal effect;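 as to activity change, negative = cytotoxic: series mostly up to about 46 µM; plate controls were DMSO for no effect and bortezomib for full effect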
Outline: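 Eight- or eleven-point concentration series, 48 h treatment at 37 degrees C in growth media; readout CellTiter-Glo luminescence. Potency and efficacy were taken from the concentration-response curves.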

[10] = qHTS of pediatric cancer cell lines to identify multiple opportunities for drug repurposing: Primary screen for TC32 cells (AID 1347089); also: nearly all actives have a fitted effect of over 60% in size; also: potency is read from the fitted curve at half-maximal effect
Outline: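 In the primary qHTS, MIPE compounds were tested at 11 concentrations (0.78 nM to 46 µM) and NPC compounds at 8 (0.59 nM to 46 µM) on TC32 cells for 48 h. CellTiter-Glo luminescence gave viability.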

Atrial natriuretic peptide receptor 2 (Homo sapiens), sequence (P20594 whole entry, looked up): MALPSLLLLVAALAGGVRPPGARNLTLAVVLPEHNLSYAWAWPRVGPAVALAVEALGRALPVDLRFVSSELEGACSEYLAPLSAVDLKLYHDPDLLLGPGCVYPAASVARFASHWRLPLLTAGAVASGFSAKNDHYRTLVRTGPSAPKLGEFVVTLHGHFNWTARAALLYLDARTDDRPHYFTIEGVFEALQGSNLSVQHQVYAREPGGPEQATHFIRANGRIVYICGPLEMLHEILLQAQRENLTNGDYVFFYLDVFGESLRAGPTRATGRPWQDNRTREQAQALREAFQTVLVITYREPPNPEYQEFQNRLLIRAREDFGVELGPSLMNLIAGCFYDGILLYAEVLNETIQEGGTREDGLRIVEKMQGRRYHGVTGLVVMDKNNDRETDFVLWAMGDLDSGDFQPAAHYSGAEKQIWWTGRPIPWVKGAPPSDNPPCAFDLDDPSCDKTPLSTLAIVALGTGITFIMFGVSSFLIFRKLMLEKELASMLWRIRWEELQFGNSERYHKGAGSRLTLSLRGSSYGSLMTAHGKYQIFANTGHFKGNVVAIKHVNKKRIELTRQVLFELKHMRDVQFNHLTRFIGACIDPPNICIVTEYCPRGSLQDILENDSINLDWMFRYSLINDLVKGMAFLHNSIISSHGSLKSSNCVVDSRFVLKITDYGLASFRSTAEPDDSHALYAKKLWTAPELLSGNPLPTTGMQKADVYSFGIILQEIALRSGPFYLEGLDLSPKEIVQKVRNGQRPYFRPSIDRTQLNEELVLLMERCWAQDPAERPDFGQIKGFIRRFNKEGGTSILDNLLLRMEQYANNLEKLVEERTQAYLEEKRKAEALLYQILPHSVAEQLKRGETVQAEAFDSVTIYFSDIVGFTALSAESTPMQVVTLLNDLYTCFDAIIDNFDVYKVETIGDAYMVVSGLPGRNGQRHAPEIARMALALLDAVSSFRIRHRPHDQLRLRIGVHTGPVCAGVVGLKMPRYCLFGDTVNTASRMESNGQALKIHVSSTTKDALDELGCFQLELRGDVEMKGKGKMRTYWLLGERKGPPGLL
T1 sequence (P78324 whole entry, looked up): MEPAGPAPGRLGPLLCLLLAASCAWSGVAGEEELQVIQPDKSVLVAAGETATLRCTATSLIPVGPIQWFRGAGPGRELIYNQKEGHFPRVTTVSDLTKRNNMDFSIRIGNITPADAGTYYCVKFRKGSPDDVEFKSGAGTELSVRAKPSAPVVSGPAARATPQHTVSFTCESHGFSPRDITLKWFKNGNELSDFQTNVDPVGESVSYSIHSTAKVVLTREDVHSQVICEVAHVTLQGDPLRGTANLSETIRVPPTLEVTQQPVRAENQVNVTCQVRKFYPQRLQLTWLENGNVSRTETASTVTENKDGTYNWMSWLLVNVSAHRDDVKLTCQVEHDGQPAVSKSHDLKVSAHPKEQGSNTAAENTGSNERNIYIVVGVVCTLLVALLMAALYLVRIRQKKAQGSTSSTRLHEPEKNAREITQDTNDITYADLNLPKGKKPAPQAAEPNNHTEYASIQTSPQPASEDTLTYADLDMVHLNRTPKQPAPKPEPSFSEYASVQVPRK
T1 sequence (Q08722 whole entry, looked up): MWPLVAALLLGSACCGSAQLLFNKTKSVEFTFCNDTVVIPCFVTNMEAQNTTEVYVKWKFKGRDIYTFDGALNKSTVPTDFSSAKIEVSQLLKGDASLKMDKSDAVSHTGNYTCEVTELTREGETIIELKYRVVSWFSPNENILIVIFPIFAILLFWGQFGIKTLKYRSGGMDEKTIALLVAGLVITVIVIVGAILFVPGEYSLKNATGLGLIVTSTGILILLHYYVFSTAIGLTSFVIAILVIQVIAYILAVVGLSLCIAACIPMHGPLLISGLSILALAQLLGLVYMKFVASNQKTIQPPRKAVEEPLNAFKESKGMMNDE
Parathyroid hormone/parathyroid hormone-related peptide receptor (Homo sapiens), sequence (Q03431 whole entry, looked up): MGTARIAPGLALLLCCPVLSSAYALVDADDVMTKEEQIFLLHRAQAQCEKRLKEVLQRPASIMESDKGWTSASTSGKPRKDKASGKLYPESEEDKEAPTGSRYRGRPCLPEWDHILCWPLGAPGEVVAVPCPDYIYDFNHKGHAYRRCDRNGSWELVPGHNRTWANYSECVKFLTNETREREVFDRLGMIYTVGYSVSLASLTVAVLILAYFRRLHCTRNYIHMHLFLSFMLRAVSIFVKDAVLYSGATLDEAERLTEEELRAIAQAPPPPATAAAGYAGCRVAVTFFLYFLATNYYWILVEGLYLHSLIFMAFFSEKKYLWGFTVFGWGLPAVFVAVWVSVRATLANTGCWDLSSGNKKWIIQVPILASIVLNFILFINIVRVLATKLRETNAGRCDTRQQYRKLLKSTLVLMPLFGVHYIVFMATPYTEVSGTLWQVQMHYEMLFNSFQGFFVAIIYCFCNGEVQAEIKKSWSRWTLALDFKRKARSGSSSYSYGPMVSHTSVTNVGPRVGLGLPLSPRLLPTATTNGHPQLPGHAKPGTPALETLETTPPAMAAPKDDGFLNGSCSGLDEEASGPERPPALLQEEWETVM
Atrial natriuretic peptide receptor 1 (Homo sapiens), sequence (P16066 whole entry, looked up): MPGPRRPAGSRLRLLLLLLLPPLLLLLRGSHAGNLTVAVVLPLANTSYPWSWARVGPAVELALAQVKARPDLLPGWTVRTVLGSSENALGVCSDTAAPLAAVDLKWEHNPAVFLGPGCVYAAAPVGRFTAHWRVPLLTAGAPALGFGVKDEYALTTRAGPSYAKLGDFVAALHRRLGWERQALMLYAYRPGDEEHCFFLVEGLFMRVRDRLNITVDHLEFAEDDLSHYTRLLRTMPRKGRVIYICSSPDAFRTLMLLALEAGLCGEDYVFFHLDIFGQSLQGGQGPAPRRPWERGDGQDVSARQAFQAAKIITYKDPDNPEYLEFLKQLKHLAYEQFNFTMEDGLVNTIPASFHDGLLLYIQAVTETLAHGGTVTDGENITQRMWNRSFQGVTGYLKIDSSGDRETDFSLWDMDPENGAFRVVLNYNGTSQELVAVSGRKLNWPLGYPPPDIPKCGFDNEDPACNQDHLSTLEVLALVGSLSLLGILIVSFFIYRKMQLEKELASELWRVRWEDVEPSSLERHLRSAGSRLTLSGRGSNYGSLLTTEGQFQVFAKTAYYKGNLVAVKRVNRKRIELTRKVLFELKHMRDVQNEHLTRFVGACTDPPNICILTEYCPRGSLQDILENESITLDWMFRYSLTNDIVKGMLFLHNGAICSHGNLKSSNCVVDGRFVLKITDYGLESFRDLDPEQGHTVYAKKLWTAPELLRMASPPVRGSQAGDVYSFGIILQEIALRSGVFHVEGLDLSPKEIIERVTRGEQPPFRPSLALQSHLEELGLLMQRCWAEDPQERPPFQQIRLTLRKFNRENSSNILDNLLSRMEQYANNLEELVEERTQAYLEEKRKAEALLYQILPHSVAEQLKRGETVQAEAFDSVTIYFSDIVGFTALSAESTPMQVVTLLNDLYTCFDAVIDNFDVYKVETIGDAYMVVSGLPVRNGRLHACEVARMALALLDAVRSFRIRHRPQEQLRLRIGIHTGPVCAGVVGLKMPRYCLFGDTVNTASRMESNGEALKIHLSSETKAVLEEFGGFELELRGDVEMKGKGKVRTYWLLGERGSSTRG

CN(C(=O)CCCOc1ccc2[nH]c(=O)ccc2c1)C1CCCCC1
inactive: Potency [1] | Potency [2] | Potency [3] | outcome [4] | outcome [5] | outcome [6] | Potency [7] | outcome [8] | Potency [9]

CN1C[C@H](C(=O)N[C@]2(C)O[C@@]3(O)[C@@H]4CCCN4C(=O)[C@H](Cc4ccccc4)N3C2=O)C[C@@H]2c3cccc4[nH]cc(c34)C[C@H]21
inactive: Potency [1] | Potency [2] | Potency [3] | outcome [4] | outcome [5] | outcome [6] | outcome [8] | Potency [10] | Potency [9]

Cc1ccc(Cl)c(Nc2ccccc2C(=O)O)c1Cl
inactive: Potency [1] | Potency [2] | Potency [3] | outcome [4] | outcome [5] | Potency [7] | outcome [8] | Potency [10]

CN1CCN(CC(=O)N2c3ccccc3C(=O)Nc3cccnc32)CC1
inactive: Potency [1] | Potency [2] | Potency [3] | outcome [4] | outcome [5] | Potency [7] | outcome [8] | activity change, negative = cytotoxic [9] 1.05% [at 4.84 µM]

CCCOc1ccccc1-c1nc2n[nH]nc2c(=O)[nH]1
inactive: Potency [1] | Potency [2] | Potency [3] | outcome [4] | outcome [5] | outcome [6] | Potency [7] | outcome [8] | Potency [9]

Cc1cccc(C)c1NC(=O)C(C)N (stereo unspecified)
inactive: Potency [1] | Potency [2] | Potency [3] | outcome [4] | outcome [5] | outcome [6] | Potency [7] | outcome [8] | Potency [9]

COCCOC(=O)C1=C(C)NC(C)=C(C(=O)OC(C)C)C1c1cccc([N+](=O)[O-])c1 (stereo unspecified)
inactive: Potency [1] | Potency [2] | Potency [3] | outcome [4] | outcome [5] | Potency [7] | outcome [8] | Potency [10]

CC(=O)OC(C)C[N+](C)(C)C (stereo unspecified)
inactive: Potency [1] | Potency [2] | Potency [3] | outcome [4] | outcome [5] | outcome [6] | Potency [7] | outcome [8] | Potency [9]

NC(Cc1ccc(Cl)cc1)C(=O)O (stereo unspecified)
inactive: Potency [1] | Potency [2] | Potency [3] | outcome [4] | outcome [5] | outcome [6] | Potency [7] | outcome [8] | activity change, negative = cytotoxic [10] 11.6% [at 0.594 µM] | activity change, negative = cytotoxic [9] 15.2% [at 0.597 µM]

CCOC(=O)C1=C(C)NC(C)=C(C(=O)OC)C1c1cccc(Cl)c1Cl (stereo unspecified)
inactive: Potency [1] | Potency [2] | Potency [3] | outcome [4] | outcome [5] | outcome [6] | Potency [7] | outcome [8] | Potency [9]

CC(=O)[C@@]1(O)CC[C@H]2[C@@H]3CCC4=CC(=O)CC[C@]4(C)[C@H]3CC[C@@]21C
inactive: Potency [1] | Potency [2] | Potency [3] | outcome [4] | outcome [5] | outcome [6] | Potency [7] | outcome [8] | Potency [9]

COC(=O)[C@@H](N)Cc1ccc(O)c(O)c1
inactive: Potency [1] | Potency [2] | Potency [3] | outcome [4] | outcome [5] | outcome [6] | Potency [7] | outcome [8] | Potency [9]

CCCN1C[C@H](CSC)C[C@@H]2c3cccc4[nH]cc(c34)C[C@H]21
inactive: Potency [1] | Potency [2] | Potency [3] | outcome [4] | outcome [5] | outcome [6] | Potency [7] | outcome [8] | Potency [9]

Nc1c2c(nc3ccccc13)CCCC2O (stereo unspecified)
inactive: Potency [1] | Potency [2] | Potency [3] | outcome [4] | outcome [5] | outcome [6] | Potency [7] | outcome [8] | Potency [9]

CCCCNc1ccc(C(=O)OCCN(C)C)cc1
inactive: Potency [1] | Potency [2] | Potency [3] | outcome [4] | outcome [5] | outcome [6] | Potency [7] | outcome [8] | Potency [9]

Cc1scc2c1N(C(=O)CN1CCN(C)CC1)c1ccccc1NC2=O
inactive: Potency [1] | Potency [2] | Potency [3] | outcome [4] | outcome [5] | Potency [7] | outcome [8] | Potency [9]

CCN(CC)CCNC(=O)c1cc(S(C)(=O)=O)ccc1OC
inactive: Potency [1] | Potency [2] | Potency [3] | outcome [4] | outcome [5] | Potency [7] | outcome [8] | Potency [9]

CN1C(=O)CC[C@H]1c1cccnc1
inactive: Potency [1] | Potency [2] | Potency [3] | outcome [4] | outcome [5] | outcome [6] | Potency [7] | outcome [8] | Potency [9]

CN(C)CC/C=C1\c2ccccc2COc2ccccc21
inactive: Potency [1] | Potency [2] | Potency [3] | outcome [4] | outcome [5] | Potency [7] | outcome [8] | Potency [9]

CC(C)COCC(CN(Cc1ccccc1)c1ccccc1)N1CCCC1 (stereo unspecified)
inactive: Potency [1] | Potency [2] | Potency [3] | outcome [4] | outcome [5] | Potency [7] | outcome [8]

NS(=O)(=O)c1cc2c(cc1Cl)NC(C1CC3C=CC1C3)NS2(=O)=O (stereo unspecified)
inactive: Potency [1] | Potency [2] | Potency [3] | outcome [4] | outcome [5] | Potency [7] | outcome [8] | Potency [10] | Potency [9]

CCc1cccc(N(C)C(N)=Nc2cccc3ccccc23)c1
inactive: Potency [1] | Potency [2] | Potency [3] | outcome [4] | outcome [5] | outcome [6] | Potency [7] | outcome [8] | Potency [9]

CCN(CC)CCOCCOC(=O)C1(c2ccccc2)CCCC1
inactive: Potency [1] | Potency [2] | Potency [3] | outcome [4] | outcome [5] | outcome [6] | Potency [7] | outcome [8] | Potency [9]

Cc1nc2ccccn2c(=O)c1CCN1CCC(C(=O)c2ccc(F)cc2)CC1
inactive: Potency [1] | Potency [2] | Potency [3] | outcome [4] | outcome [5] | Potency [7] | outcome [8] | Potency [9]

CCC(=O)c1ccc2c(c1)N(CCCN(C)C)c1ccccc1S2
inactive: Potency [1] | Potency [2] | Potency [3] | outcome [4] | outcome [5] | Potency [7] | outcome [8] | Potency [10] | Potency [9]

COCCc1ccc(OCC(O)CNC(C)C)cc1 (stereo unspecified)
inactive: Potency [1] | Potency [2] | Potency [3] | outcome [4] | outcome [5] | outcome [6] | Potency [7] | outcome [8] | Potency [9]

Nc1nc(N)c2nc(-c3ccccc3)c(N)nc2n1
inactive: Potency [1] | Potency [2] | Potency [3] | outcome [4] | outcome [5] | Potency [7] | outcome [8]
active: Potency [10] 7.45 µM | Potency [9] 26.6 µM

COC(=O)C1=C(C)NC(C)=C(C(=O)OC(C)(C)CN(C)CCC(c2ccccc2)c2ccccc2)C1c1cccc([N+](=O)[O-])c1 (stereo unspecified)
inactive: Potency [2] | Potency [3] | outcome [5] | outcome [6] | Potency [7] | outcome [8]
